The record followed here is PubChem BioAssay AID743314 (Broad Institute, 2014).

Potency and affinity values are given separately. Results filed as inconclusive are left out. A call without a number means that no potency is given here. Active and inactive are the calls of the source.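 How the source made its calls: active means fitted half-maximal concentration no higher than twice the top tested dose, in every repeat run; inconclusive means repeat runs disagree, poor fit, or flat partial inhibition; inactive means the rest.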

Chain of Endoplasmic reticulum aminopeptidase 1 (Homo sapiens) (Q9NZ08 whole entry, looked up): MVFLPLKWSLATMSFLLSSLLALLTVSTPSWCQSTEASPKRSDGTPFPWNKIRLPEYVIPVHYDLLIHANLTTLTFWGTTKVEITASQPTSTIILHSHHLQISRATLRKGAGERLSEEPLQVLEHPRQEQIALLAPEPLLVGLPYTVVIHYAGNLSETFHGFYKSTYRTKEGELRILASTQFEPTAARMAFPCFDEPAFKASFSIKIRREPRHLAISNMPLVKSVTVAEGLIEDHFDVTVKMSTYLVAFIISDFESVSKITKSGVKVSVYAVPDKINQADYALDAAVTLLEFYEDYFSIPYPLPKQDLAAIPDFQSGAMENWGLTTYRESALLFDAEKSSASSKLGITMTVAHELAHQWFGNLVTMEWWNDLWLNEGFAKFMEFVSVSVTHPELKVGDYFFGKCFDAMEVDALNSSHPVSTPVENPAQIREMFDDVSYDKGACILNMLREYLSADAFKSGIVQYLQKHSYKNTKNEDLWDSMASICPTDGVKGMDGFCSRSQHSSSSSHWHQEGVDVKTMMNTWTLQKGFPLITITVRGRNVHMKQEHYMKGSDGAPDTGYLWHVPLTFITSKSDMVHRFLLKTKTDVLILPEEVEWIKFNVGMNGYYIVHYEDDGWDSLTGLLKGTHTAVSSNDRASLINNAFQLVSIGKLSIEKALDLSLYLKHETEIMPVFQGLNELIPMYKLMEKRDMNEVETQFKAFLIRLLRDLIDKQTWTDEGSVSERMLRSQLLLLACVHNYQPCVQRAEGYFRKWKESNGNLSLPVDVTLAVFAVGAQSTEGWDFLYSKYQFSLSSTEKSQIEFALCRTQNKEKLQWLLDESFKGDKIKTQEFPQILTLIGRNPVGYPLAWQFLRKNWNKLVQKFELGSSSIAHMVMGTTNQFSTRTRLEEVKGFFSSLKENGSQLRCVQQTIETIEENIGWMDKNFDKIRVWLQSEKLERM

The assay has as its target Endoplasmic reticulum aminopeptidase 1 (Homo sapiens) (UniProt Q9NZ08). The assay can be described thus: ERAP1 aminopeptidase inhibitors, dose response, biochemical, cherry-pick, set 2, plate reader (AID 743314). Conditions: Recombinant ERAP1, Leu-AMC fluorescence, 60 min; series mostly up to 11 µM.
Turning to `CCN1CCN(c2ccc(S(=O)(=O)N3CCCCC3)cc2NC(=O)c2ccccc2)CC1`, the outcome was inactive. In the case of `C[C@H](CO)N1C[C@H](C)[C@H](CN(C)C)Oc2c(NC(=O)Nc3ccc(C(F)(F)F)cc3)cccc2C1=O` it was “inactive”; in that of `C[C@H](CO)N1C[C@H](C)[C@@H](CN(C)S(=O)(=O)c2ccccc2)Oc2ccc(NC(=O)CCN3CCOCC3)cc2C1=O`, “inactive”. Next, `N#Cc1ccc(-c2ccc([C@H]3[C@H](CO)N4C(=O)CN(C(=O)C5CC5)C[C@@H]34)cc2)cc1`: “inactive”. `COc1cccc(-c2ccc([C@H]3[C@H]4CN(C(=O)c5cccnc5)CC(=O)N4[C@H]3CO)cc2)c1`: the result was inactive. In the case of `CCCN1[C@@H]2c3ccc(-c4cccnc4)c(=O)n3C[C@H]1[C@H](CO)[C@H]2C(=O)NCCc1cn(C)cn1` it was “inactive”; in that of `CCN(CC)CCCN=C1N[C@@H](c2cccc(C(F)(F)F)c2)C(C(=O)OC)=C(C)N1CC`, “inactive”.

With `COc1ccc(S(=O)(=O)N[C@@H]2C=C[C@H](CC(=O)NCc3ccccc3F)O[C@@H]2CO)cc1`, the outcome was inactive. In the case of `COc1ccc(CNCc2c(O)c(Cl)cc3c(C)c(C)c(=O)oc23)c(OC)c1` it was “inactive”. As for `COc1ccc(CCC(=O)NC2CCCc3ccccc32)cc1OC` (stereo not drawn), the result was inactive. In the case of `Cc1[nH]c2ccccc2c1C(=O)CN1C(=O)C(=O)N(Cc2ccco2)C1=O` it was “inactive”; in that of `C/C=C/c1ccc([C@H]2[C@@H](CO)N(C(=O)CC)[C@@H]2CNCC2CCCCC2)cc1`, “inactive”; in that of `CCOC(=O)N1CCc2c(sc(NC(=O)c3ccc(S(=O)(=O)N4CCCC4)cc3)c2C#N)C1`, “inactive”.
